This is a sample that favours compounds with a hit; in the whole collection about 1.1% have one here.
SUMO HTRF inh – inhibitors of human SUMOylation (UBC9); P63279; HTRF SUMOylation assay, SAE1/SAE2 + UBC9, in vitro; inhibition, % at 35 µM; actives 0.36% (n = 290,000); AID 2006; in the data active means inhibition above about 50%, passing the limit was not always enough
Target sequence (P63279 whole entry, looked up): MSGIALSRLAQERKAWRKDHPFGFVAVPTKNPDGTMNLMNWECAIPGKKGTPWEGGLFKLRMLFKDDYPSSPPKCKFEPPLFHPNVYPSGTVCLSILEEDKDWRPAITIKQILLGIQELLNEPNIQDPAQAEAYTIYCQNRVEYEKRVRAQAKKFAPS
S1P4 antag – blocks the human S1P4 receptor; O95977; S1P4-expressing cells, antagonist mode, reporter read-out; inhibition, % at 4.98 µM; actives 0.26% (n = 220,000); AID 1510; in the data active means inhibition above about 29%
DTT redox prof – compounds producing H2O2 with reducing agent – biochemical, NIH compound library profiling, artefact control for MLSCN library redox annotation, primary screen. AID 878. actives 0.03% (n = 200,000). DTT-dependent redox cycling H2O2, phenol red/HRP absorbance; 100% = 100 µM peroxide control, 0% = buffer. activation, % at 10 µM;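 active means activation of at least 50% relative to the plate's high and low controls in the primary single-dose screen; inactive means activation below 50%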;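 further: compound incubated with DTT at 0.8 mM final as the reducing agent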
p97 ATPase inh – blocks human p97 ATPase activity. recombinant p97 ATPase, Kinase-Glo ATP luminescence, 3 h. actives 0.42% (n = 220,000). inhibition, % at 8 µM; in the data active means inhibition above about 15%
S1P4 ag – human S1P4 receptor agonism. O95977. S1P4-expressing cell line, agonist reporter assay. activation, % at 4.98 µM. actives 0.35% (n = 220,000); in the data active means activation above about 11%
S1P3 antagonist – S1P3 (human) receptor antagonism | Q99500 | CHO S1P3 NFAT-BLA reporter, FRET fluorescence, antagonist mode | inhibition, % at 4.98 µM | actives 0.27% (n = 170,000);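 active means inhibition above the plate cutoff, the mean inhibition of test wells on that plate plus 3 SD, cut at about 28% in these data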;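 further: cells challenged with S1P at its EC80 of 0.8 µM; blue over green emission ratio from cleaved BLA substrate after 4 h stimulation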
Target sequence (Q99500 whole entry, looked up): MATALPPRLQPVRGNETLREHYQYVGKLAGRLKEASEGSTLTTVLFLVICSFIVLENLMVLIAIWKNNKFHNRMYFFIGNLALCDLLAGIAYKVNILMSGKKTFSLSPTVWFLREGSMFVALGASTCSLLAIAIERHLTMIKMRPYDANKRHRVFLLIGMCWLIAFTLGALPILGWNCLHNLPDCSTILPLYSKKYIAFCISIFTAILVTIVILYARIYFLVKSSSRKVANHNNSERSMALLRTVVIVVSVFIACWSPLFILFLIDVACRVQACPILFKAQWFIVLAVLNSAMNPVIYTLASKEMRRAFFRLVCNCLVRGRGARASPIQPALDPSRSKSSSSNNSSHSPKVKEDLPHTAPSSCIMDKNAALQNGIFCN
S1P4 ag conf – human S1P4 agonism, confirmation; shares compounds with S1P4 ag; S1P4 agonist cell-based reporter assay; activation, % at 4.98 µM; actives 7% (n = 740); in the data active means activation above about 12%
S1P1 agonist – human S1P1 agonism as S1P4 agonist counter-screen. AID 1563. S1P1 agonist cell-based assay, activation. actives 4% (n = 740). shares compounds with S1P4 ag. activation, % at 4.98 µM; in the data active means activation above about 21%
A number is an active result; – = inactive; ? = inconclusive; · = no result shown.

SMILES	SUMO HTRF inh	S1P4 antag	DTT redox prof	p97 ATPase inh	S1P4 ag	S1P3 antagonist	S1P4 ag conf	S1P1 agonist
Cc1cc(C)nc(N/N=C/c2ccc(N3CCOCC3)cc2)n1	–	–	–	–	175	–	21	–
c1ccc(C2Nc3ccccc3C3OCCCC23)cc1 (configuration not stated)	–	·	·	·	·	·	·	·
O=C(O)Cn1c(SCCOc2ccccc2)nc2ccccc21	–	–	–	–	59	–	–	–
O=C(CCCC(=O)NCC1CCCO1)NCC1CCCO1 (configuration not stated)	–	–	–	–	39	–	–	–
Cn1c(-c2ccc(F)cc2)cnc1SCC(=O)Nc1ccccc1	–	–	–	–	–	–	·	·
CCOC(=O)c1c(S(=O)(=O)Nc2ccc(C)cn2)c(C)n(C)c1C	–	·	·	·	·	·	·	·
CCOc1ccc(/C=N/NC(=O)CSc2n[nH]c(=O)[nH]c2=O)cc1OC	–	–	–	–	–	–	·	·
Cc1cccc(N=Cc2cc3c(cc2[N+](=O)[O-])OCO3)c1	–	–	–	–	16	·	–	–
Cc1cc2c(cc1S(=O)(=O)Nc1ccc(OC(F)(F)F)cc1)OCC(=O)N2	–	·	·	·	·	·	·	·
COc1ccccc1N=c1oc2cc(O)ccc2cc1C(=O)NCC1CCCO1 (configuration not stated)	–	–	–	–	38	–	–	–
CCOC(=O)c1cc2c(=O)n3ccccc3nc2n(CCCOC)c1=NC(=O)c1cccnc1	–	–	–	–	–	·	·	·
Cc1cc2cc3c(cc2nc1SCC(=O)O)CCC3	–	–	–	–	43	–	–	–
Cc1cc(C)c2sc(NNC(=O)C3COc4ccccc4O3)nc2c1 (configuration not stated)	–	–	–	–	21	–	–	–
CCOC(=O)c1[nH]c2ccc(Br)cc2c1NC(=O)CCN1CCN(C(=O)OCC)CC1	–	–	–	–	–	·	·	·
COc1ccc(S(=O)(=O)Nc2cccc(N(C)S(C)(=O)=O)c2)cc1Br	–	–	–	–	11	–	–	–
NS(=O)(=O)c1ccc(N/N=C/c2cn(-c3ccccc3)nc2-c2cccs2)c([N+](=O)[O-])c1	–	–	–	–	38	–	–	–
CC1CC(NC(=O)CCn2c(=O)oc3ccccc32)CC(C)(C)C1 (configuration not stated)	–	–	–	–	12	–	–	–
Cc1ccc(CNC(=O)C2CN(S(C)(=O)=O)c3cc(Cl)ccc3O2)cc1 (configuration not stated)	–	–	–	–	63	–	–	–
CCCNS(=O)(=O)c1cc(Cl)ccc1OC	–	–	–	–	17	–	–	–
O=C(C1Cc2ccccc2CN1C(=O)c1ccccc1)N1CCN(c2ccccc2)CC1 (configuration not stated)	–	–	·	–	–	–	·	·
COc1cc(/C=N/Nc2ccccc2)ccc1OC(=O)c1cccs1	–	–	–	–	–	–	·	·
O=C(O)c1cc(N/N=C/C=C/c2ccccc2[N+](=O)[O-])ccc1Cl	–	–	·	–	–	–	·	·
COc1ccccc1-n1c(SCC(N)=O)nnc1-c1ccc(S(=O)(=O)N2CCCCC2)cc1	–	–	–	–	23	–	–	–
Cn1cc(C2CC(c3ccccc3)=NN2C(=O)c2ccccc2)c2ccccc21 (configuration not stated)	–	–	–	–	13	–	–	–
COc1ccc(-c2ccnc3c(C#N)cnn23)cc1	?	–	–	–	–	–	·	·
SMILES	SUMO HTRF inh	S1P4 antag	DTT redox prof	p97 ATPase inh	S1P4 ag	S1P3 antagonist	S1P4 ag conf	S1P1 agonist
O=C1CN(C(=O)CNC(=O)c2ccc(Cl)cc2Cl)CCN1	–	·	·	·	·	·	·	·
CCOc1ccc(Oc2c(/C=N/NC(N)=O)c(C)nn2-c2ccccc2)cc1	–	–	–	–	–	–	·	·
CC1CC(C)CN(c2ccc([N+](=O)[O-])cc2-c2nn[nH]n2)C1 (configuration not stated)	–	–	–	–	–	–	·	·
COCCNC(=O)c1ccc2c(=O)n(Cc3ccco3)c(SCC(=O)NC3CCCC3)nc2c1	–	–	–	–	12	·	–	–
N=c1c(C(=O)NCc2ccc(F)cc2)cc2c(=O)n3ccccc3nc2n1CC1CCCO1 (configuration not stated)	–	–	–	–	13	–	14	–
CCOc1ccc(Oc2c(/C=N/NC(=O)COc3ccccc3OC)c(C)nn2-c2ccccc2)cc1	–	–	–	–	22	–	–	–
Cc1cc(C)nc(NC(=O)Cc2ccc([N+](=O)[O-])cc2)c1	–	–	–	–	30	–	–	–
Cc1cc(C)nc(SCc2nnc(SCC(N)=O)o2)n1	–	–	–	–	–	–	·	·
O=C(Nc1ccccc1-c1ccccc1)C1CCCCC1	–	–	–	–	12	–	–	–
Cn1cc(-c2ccno2)c(C(=O)O)n1	–	–	–	–	–	–	·	·
CC(=O)N(CCCc1ccc(C(C)(C)C)cc1)CCCN(C)C	–	–	–	–	–	–	·	·
CCOc1ccccc1-n1c(SCC(=O)Nc2nccs2)nnc1-c1ccoc1C	–	–	–	–	19	–	–	–
CCCNc1ccc(C(=O)OCC)cc1[N+](=O)[O-]	–	–	–	–	34	–	–	–
COCCNC(=O)CSc1nc2cc3c(cc2c(=O)n1Cc1ccco1)OCO3	–	–	–	–	–	·	·	·
CCOC(=O)c1cc2c(=O)n3ccccc3nc2n(CCOC)c1=NC(=O)c1ccncc1	–	–	–	–	18	·	–	–
N#CC1=C(N)Oc2cc(N)ccc2C1c1cccnc1 (configuration not stated)	–	–	–	–	–	–	·	·
NC(=S)N/N=C/c1coc2ccc(F)cc2c1=O	–	–	·	–	36	–	–	–
O=C(Cc1ccc(Cl)cc1)Nc1ccc(S(=O)(=O)Nc2cnc3ccccc3n2)cc1	–	–	–	–	–	–	·	·
CCOc1ccc(C(=O)Oc2ccc(NC(C)=O)cc2)cc1	–	–	–	–	–	–	·	·
O=c1[nH][nH]c2cc(=O)n(-c3cccc(C(F)(F)F)c3)nc12	–	–	–	–	–	–	·	·
O=c1c(-c2ccc(O)cc2O)coc2cc(O)cc(O)c12	–	–	–	–	–	–	·	·
O=C(CSc1ncccn1)N1CCN(S(=O)(=O)c2ccccc2)CC1	–	–	·	–	–	–	·	·
CCC(C)NCCC(=O)Nc1ccc(Cl)c(S(=O)(=O)Nc2ccc(Cl)cc2)c1 (configuration not stated)	–	–	–	–	19	–	–	–
CCCNC(=O)CN1C(=O)COc2ccc(S(=O)(=O)N3CC(C)CC(C)C3)cc21 (configuration not stated)	–	·	·	·	·	·	·	·
COc1cc(C(=O)NCc2ccncc2)cc(OC)c1OC	–	–	–	–	14	–	–	–

Bioassay records (PubChem BioAssay)
